SMILES strings stand for the structures. Active and inactive are the calls of the source. The calls were made as follows: active = hit-call score of the fitted dose curve at least 0.9, where 1 is the maximum; inactive = score below 0.9.

The nature of the assay: APR_HepG2_MitoticArrest_24hr: Apredica 24-hour HepG2 Assay for Mitotic Arrest (AID 2282910). Particulars: high-content imaging, actives raise or lower the signal. On the procedure: APR_HepG2_24hr is a cell-based, multiplexed-readout assay that uses HepG2, a human liver cell line, with measurements taken at 24 hours after chemical dosing in a 384-well plate.APR_HepG2_MitoticArrest_24hr is one of 10 assay component(s) measured or calculated from the APR_HepG2_24hr assay. It is designed to make measurements of cell phenotype, a form of morphology reporter, as detected with fluorescence intensity signals by HCS Fluorescent Imaging technology.Data from the assay component APR_HepG2_MitoticArrest_24hr was analyzed into 1 assay endpoint. This assay endpoint, APR_HepG2_MitoticArrest_24hr, was analyzed with bidirectional fitting relative to DMSO as the negative control and baseline of activity. Using a type of morphology reporter, measures of protein for gain or loss-of-signal activity can be used to understand the signaling at the pathway-level as they relate to the gene . Furthermore, this assay endpoint can be referred to as a primary readout, because this assay has produced multiple assay endpoints where this one serves a signaling function. To generalize the intended target to other relatable targets, this assay endpoint is annotated to the cell cycle intended target family, where the subfamily is arrest.
Cells were treated with dimethyl sulfoxide (DMSO) as a solvent control at a final concentration of 0.5% v/v or with compounds in DMSO with a resulting final DMSO concentration of 0.5% v/v. Compound treatment was done at concentrations of 0.39, 0.78, 1.56, 3.12, 6.24, 12.5, 25, 50, 100, and 200 uM in duplicate on each plate. Cells were treated with compounds for 1, 24, or 72 hr. Carbonyl […] m-chloro-phenylhydrazone (CCCP) and taxol were used as positive controls for mitochondrial function and cytoskeletal stability, respectively; DMSO served as the negative control for this experiment. Cells were fixed by the direct addition of 50 uL formaldehyde in Hank's Balanced Salt Solution (HBSS) to a final concentration of 3.7%. After incubation in the fixation medium for 30 min at room temperature (293-298 K), cells were rinsed twice with HBSS and treated with cell permeabilization buffer (16 uL of 0.5% Triton X-100) for 10 min at room temperature (293-298 K) before labeling. For mitochondrial membrane potential and mitochondrial measurements, pre-fixed cells were incubated with 50 uL of MitoTracker Red CMXRos (Invitrogen) at a concentration of 250 nM for 30 min before fixation. In the remaining cases, post-fixed cells were labeled by incubation with a multiplexed mixture of primary antibodies in HBSS for 60 min at room temperature (293-298 K) to detect immunoreactivity of c-Jun (1:500), phospho-histone H3 (1:100), phospho-histone H2A.x (1:200), p53 (1:400), alpha-tubulin (1:200) and Hoechst 33342 (2 ug/mL). Cells were labeled for multiplexed imaging on two separate plates: a) Hoechst 33342, MitoTracker Red, phospho-histone H3, and alpha-tubulin, and b) Hoechst 33342, phospho-histone H2A.x, and c-Jun. A final rinse with HBSS (50 uL) was performed before analysis. The primary and secondary antibodies for the proteins were phospho-histone H3 (rabbit anti-phospho-histone H3 and FITC-donkey anti-rabbit IgG), phospho-histone H2A.x (mouse anti-phospho-histone H2A.x and FITC-donkey anti-mouse IgG), c-Jun (rabbit anti-phospho-c-Jun and Cy3-donkey anti-rabbit IgG), p53 (sheep anti-p53 and Cy5-donkey anti-sheep IgG), alpha-tubulin (mouse anti-alpha-tubulin and Cy5-donkey anti-mouse IgG). These antibodies are available as the CellCiphr HepG2 assay kit (Millipore).Digital images of each well were captured using a Cellomics ArrayScan VTI (Thermo Scientific Cellomics) (0.8 NA objective, 0.63x optical coupler, and XF-93 filter set) at 20x magnification. The images were acquired using the autofocus feature of the ArrayScan instrument, which entails the following steps. First, the camera focuses on channel 1 (Hoechst 33342), where nuclei are identified. Second, a Z offset of 1 um is used for capturing mitochondria (MitoTracker Red). […]
Consider `Cc1cccc([N+](=O)[O-])c1C`, for which the outcome was inactive.

With `NC(=O)Cn1c(=O)cc(CCN2CCN(c3nccc4sccc34)CC2)c2ccc(F)cc21`, the result was inactive.

For the compound `Nc1ccccc1N`, the call was inactive.

In the case of `CCOC(=O)C(C)(C)Oc1ccc(Cl)cc1`, the compound was called inactive.

For `Cc1oc(-c2ccccc2)nc1CCOc1cccc2c1ccn2CCC(=O)O`, the compound was classed as inactive.

On to `CC1(C)NC(=O)NC1=O`, for which the result was inactive.

Consider `CCCCCCC(=O)OCC`, for which the compound was classed as inactive.

As for `CCCCOC(=O)CCCCCCCCC(=O)OCCCC`, the outcome was inactive.

Turning to `O=[N+]([O-])C(CO)(CO)CO`, the result was inactive.

Turning to `COc1ccc(S(=O)(=O)N2C(=O)[C@@](c3ccccc3OC)(N3C[C@H](O)C[C@H]3C(=O)N(C)C)c3cc(Cl)ccc32)c(OC)c1`, the AC50 is 63 µM (active).

With `CCCCN(CCCC)CCCC`, the result was inactive.

Regarding `CCCCc1ccc2c(n1)[C@@H](c1ccc(OC)cc1C[C@H](C)C(=O)O)[C@H](C(=O)O)[C@H]2c1ccc2c(c1)OCO2`, the call was inactive.

With `Cc1ccc(C)c(C)c1`, the compound was classed as inactive.

For the compound `FC(F)(F)C(F)(F)C(F)(F)C(F)(F)C(F)(F)C(F)(F)CCI`, the outcome was inactive.

Regarding `NCCO`, the result was inactive.

On to `CCCCC(CC)COC(=O)CC(C(=O)OCC(CC)CCCC)S(=O)(=O)O` (stereo not given), for which the AC50 is 105 µM (active).

Consider `CC(C)(C)c1cc(O)c(C(C)(C)C)cc1O`, for which the AC50 was 83.6 µM (active).

`Cc1cccc(C)c1O`: the compound was called inactive.

Consider `CC(=O)C(C)=CC1C(C)=CCCC1(C)C` (stereo not given), for which the compound was classed as inactive.

As for `CCOc1ccc2c(c1)C(C)=CC(C)(C)N2`, the compound was classed as inactive.

Turning to `Nc1ccc(S(=O)(=O)c2ccc(N)cc2)cc1`, the compound was called inactive.

As to `CCc1c(C(=O)NN2CCCCC2)nn(-c2ccc(Cl)cc2Cl)c1-c1ccc(Br)cc1`, the AC50 is 46.8 µM (active).

Take `C1CCC(SSC2CCCCC2)CC1`: the compound was called inactive.

In the case of `CC(C)c1ccc(C(=O)N=C(N)N)cc1S(C)(=O)=O`, the compound was called inactive.

`COc1ccc(C)cc1N`: the call was inactive.

In the case of `COc1cc(S(=O)(=O)O)c(C)cc1N=Nc1c(O)ccc2cc(S(=O)(=O)O)ccc12`, the call was inactive.

On to `CN[C@H]1CC[C@@H](c2ccc(Cl)c(Cl)c2)c2ccc(S(N)(=O)=O)cc21`, for which the result was inactive.

`COCCOC[C@H](CC1(C(=O)NC2CCC(C(=O)O)CC2)CCCC1)C(=O)Oc1ccc2c(c1)CCC2` (stereo not given in full): the compound was called inactive.

As to `c1cc(-c2ccncc2)ccn1`, the call was inactive.

On to `CC(=O)OC/C=C(\C)CCC=C(C)C`, for which the compound was classed as inactive.

As to `C=CCOC(=O)c1ccccc1C(=O)OCC=C`, the call was inactive.

For `Cc1ccc(C(C)C)c(O)c1`, the compound was classed as inactive.

`CC1=C(/C=C/C(C)=C/C=C/C(C)=C/CO)C(C)(C)CCC1`: the AC50 was 81.6 µM (active).

Regarding `CCCc1cc(=O)[nH]c(=S)[nH]1`, the call was inactive.

On to `CCCCCCOCCO`, for which the compound was classed as inactive.

For the compound `Nc1nc(N)c2nc(CNc3ccc(C(=O)N[C@@H](CCC(=O)O)C(=O)O)cc3)cnc2n1`, the result was inactive.

In the case of `Nc1ccc2c(c1)C(=O)c1ccccc1C2=O`, the outcome was inactive.

For `Cc1nc(C)nc(N2C[C@@H](C)N(c3ccnc([C@@H](C)O)n3)[C@@H](C)C2)n1`, the outcome was inactive.

For the compound `Cc1cccc(Nc2cc(Cl)nc(SCC(=O)O)n2)c1C`, the result was inactive.

As for `CNC(=O)[C@H]1O[C@@H](n2cnc3c(NCc4cc(Cl)ccc4OCc4cc(C)no4)ncnc32)[C@H](O)[C@@H]1N`, the call was inactive.

As usually defined, the AC50 is the midpoint of the concentration-response curve, whichever way the signal moves.

The record behind these values is PubChem BioAssay (EPA / NIEHS).
